In the supplement of paper PMC6331611 one finds normalized intracellular growth data, which are given here for 24 compounds.

The test deals with Salmonella enterica serovar Typhimurium SL1344. The test is described as follows: normalized intracellular growth (luminescence, IQM-normalized) in RAW264.7 macrophages (fraction of plate interquartile mean); higher = more bacterial growth (less inhibition). The following applies: 10 µM.

± gives the standard deviation of the averaged measurements. Whole data set: some 1,600 compounds, median “normalized intracellular growth (luminescence, IQM-normalized) in RAW264.7 macrophages” near 1, cut for the lowest 2% near 0.43. Shown is part of a subset that was picked to be rich in the lowest values.

As for `CN(C)CCc1c[nH]c2ccc(CS(=O)(=O)N3CCCC3)cc12`, the normalized intracellular growth (time point: T3 (3 h)) worked out at 0.989 ± 0.027 and the normalized intracellular growth (time point: Tfinal (~6 h)) amounted to 1.14 ± 0.15.

For `CN(C)[C@@H]1C(O)=C(C(N)=O)C(=O)[C@@]2(O)C(O)=C3C(=O)c4c(O)ccc(Cl)c4[C@@](C)(O)[C@H]3C[C@@H]12`, the normalized intracellular growth stood at 0.846 ± 0.031 (time point: T3 (3 h)) and 0.23 ± 0.02 (time point: Tfinal (~6 h)).

Consider `CN(C)[C@@H]1C(O)=C(C(=O)NCN2CCCC2)C(=O)[C@@]2(O)C(O)=C3C(=O)c4c(O)cccc4[C@@](C)(O)[C@H]3C[C@@H]12`, for which the normalized intracellular growth stood at 0.973 ± 0.013 (time point: T3 (3 h)) and 0.683 ± 0.41 (time point: Tfinal (~6 h)).

With `O=c1[nH]cnc2c1ncn2[C@@H]1O[C@H](CO)[C@@H](O)[C@H]1O`, the normalized intracellular growth runs as follows: (time point: T3 (3 h)) 0.917 ± 0.048; (time point: Tfinal (~6 h)) 0.976 ± 0.13.

`NC(=O)[C@@H]1CCCN1C(=O)[C@H](Cc1c[nH]cn1)NC(=O)[C@@H]1CCC(=O)N1`: the normalized intracellular growth is, setting by setting: (time point: T3 (3 h)) 1.02 ± 0.038; (time point: Tfinal (~6 h)) 0.959 ± 0.044.

The compound `Nc1nccs1` registered a normalized intracellular growth (time point: T3 (3 h)) of 1.03 ± 0.072 and a normalized intracellular growth (time point: Tfinal (~6 h)) of 0.911 ± 0.12.

With `CC(=O)Nc1ccc(S(=O)(=O)Nc2ccc([N+](=O)[O-])cc2)cc1`, the normalized intracellular growth by setting is: (time point: T3 (3 h)) 0.992 ± 0.038; (time point: Tfinal (~6 h)) 1.03 ± 0.15.

With `Nc1nc(=O)[nH]cc1F`, the normalized intracellular growth runs as follows: (time point: T3 (3 h)) 1.07 ± 0.058; (time point: Tfinal (~6 h)) 1.28 ± 0.1.

On to `C=C1c2cccc(O)c2C(=O)C2=C(O)[C@]3(O)C(=O)C(C(N)=O)=C(O)[C@@H](N(C)C)[C@@H]3[C@@H](O)[C@H]12`, for which the normalized intracellular growth (time point: T3 (3 h)) is 0.979 ± 0.029 and the normalized intracellular growth (time point: Tfinal (~6 h)) came out at 0.103 ± 0.039.

Turning to `CCCCC(CC)COC(=O)c1ccccc1O` (stereo not drawn), the normalized intracellular growth reads like this: (time point: T3 (3 h)) 1.05 ± 0.055; (time point: Tfinal (~6 h)) 0.89 ± 0.17.

With `O=C(OOC(=O)c1ccccc1)c1ccccc1`, the normalized intracellular growth reads like this: (time point: T3 (3 h)) 1 ± 0.017; (time point: Tfinal (~6 h)) 1.05 ± 0.037.

With `CCn1cc(C(=O)O)c(=O)c2cnc(N3CCCC3)nc21`, the normalized intracellular growth stood at 0.929 ± 0.0075 (time point: T3 (3 h)) and 1.04 ± 0.053 (time point: Tfinal (~6 h)).

As to `CC(=O)OCC1=C(C(=O)O)N2C(=O)[C@@H](NC(=O)CSc3ccncc3)[C@H]2SC1`, the normalized intracellular growth is, setting by setting: (time point: T3 (3 h)) 1 ± 0.024; (time point: Tfinal (~6 h)) 0.957 ± 0.042.

In the case of `Cc1c(C)c2c(c(C)c1O)CCC(C)(CCCC(C)CCCC(C)CCCC(C)C)O2` (stereo not drawn) [alpha-TOCHOPHEROL], the normalized intracellular growth stood at 0.999 ± 0.14 (time point: T3 (3 h)) and 1.1 ± 0.13 (time point: Tfinal (~6 h)).

As to `CC1(C)[C@H]2CC[C@]1(CS(=O)(=O)O)C(=O)C2=Cc1ccc(C=C2C(=O)[C@@]3(CS(=O)(=O)O)CC[C@@H]2C3(C)C)cc1`, the normalized intracellular growth is, setting by setting: (time point: T3 (3 h)) 0.978 ± 0.028; (time point: Tfinal (~6 h)) 1.17 ± 0.22.

Take `C[C@]12C=CC(=O)C=C1CC[C@@H]1[C@@H]2[C@@H](O)C[C@@]2(C)[C@H]1CC[C@]2(O)C(=O)COC(=O)CCC(=O)O`: the normalized intracellular growth was determined as 1.02 ± 0.016 (time point: T3 (3 h)) and 0.815 ± 0.11 (time point: Tfinal (~6 h)).

On to `CC[n+]1c(-c2ccccc2)c2cc(N)ccc2c2ccc(N)cc21`, for which the normalized intracellular growth reads like this: (time point: T3 (3 h)) 0.993 ± 0.05; (time point: Tfinal (~6 h)) 1.13 ± 0.11.

As for `CCN(CC)CCOc1ccc2c(c1)C(=O)c1cc(OCCN(CC)CC)ccc1-2`, the normalized intracellular growth by setting is: (time point: T3 (3 h)) 1 ± 0.035; (time point: Tfinal (~6 h)) 1 ± 0.021.

Regarding `C[C@H]1[C@H](NC(=O)/C(=N\OC(C)(C)C(=O)O)c2csc(N)n2)C(=O)N1S(=O)(=O)O`, the normalized intracellular growth came to 0.992 ± 0.04 (time point: T3 (3 h)) and 0.2 ± 0.016 (time point: Tfinal (~6 h)).

For `OC[C@@H](O)[C@@H](O)CO`, the normalized intracellular growth (time point: T3 (3 h)) was determined as 0.947 ± 0.1 and the normalized intracellular growth (time point: Tfinal (~6 h)) was found to be 1.08 ± 0.11.

On to `O=c1cc[nH]c(=O)[nH]1`, for which the normalized intracellular growth (time point: T3 (3 h)) was 0.935 ± 0.09 and the normalized intracellular growth (time point: Tfinal (~6 h)) came to 0.9 ± 0.052.

As for `Nc1nc(F)nc2c1ncn2[C@@H]1O[C@H](COP(=O)(O)O)[C@@H](O)[C@@H]1O`, the normalized intracellular growth (time point: T3 (3 h)) was determined as 0.982 ± 0.061 and the normalized intracellular growth (time point: Tfinal (~6 h)) amounted to 1.16 ± 0.13.

As to `CC(C)NC(=N)NC(=N)Nc1ccc(Cl)cc1`, the normalized intracellular growth turned out to be 0.664 ± 0.018 (time point: T3 (3 h)) and 0.164 ± 0.01 (time point: Tfinal (~6 h)).

For `Nc1ccc(C(=O)O)cc1`, the normalized intracellular growth came to 1.023 ± 0.0022 (time point: T3 (3 h)) and 0.829 ± 0.11 (time point: Tfinal (~6 h)).
